Results published in PubChem BioAssay AID1159580 (chemical genetic matrix, 2015).
Values joined by “and” are separate entries in the source; they are usually repeats but may differ in a detail not shown here. Equal entries are not always repeated. About 2,000 (36%) of roughly 5,500 compounds were called active. Roughly 18% stayed inconclusive and do not appear here. Cut-off read from the data, not from the text of the source: active = normalized growth mostly below about 0.91 (no sharp cut-off); inconclusive = no clear call, values can overlap the other calls; inactive = mostly above about 0.92. Some of the results follow.

Assay: chemical genetic growth profiling, strain panel (AID 1159580);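 note: tested at 20 µM; growth read once vehicle control cultures reached saturation at 30 °C; 1 = growth at the plate median or of vehicle wells; lower values mean less growth of the strain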
Conditions: S. cerevisiae deletion strains, growth OD

Measured: normalized growth

CN(C)CCC=C1c2ccccc2CCc2ccccc21
inactive: locus YAL013W, strain DEP1, stronger effect = lower value 0.992 | locus YAL030W, strain snc1, stronger effect = lower value 0.995 | locus YAL040C, strain CLN3, stronger effect = lower value 1 | locus YBL061C, strain skt5, stronger effect = lower value 0.991 | locus YBR009C, strain hhf1, stronger effect = lower value 0.913 | locus YBR021W, strain FUR4, stronger effect = lower value 1 | locus YBR023C, strain chs3, stronger effect = lower value 0.975 | locus YBR171W, strain sec66, stronger effect = lower value 0.969 | locus YBR229C, strain ROT2, stronger effect = lower value 1 | locus YBR231C, strain swc5, stronger effect = lower value 1 | locus YBR279W, strain paf1, stronger effect = lower value 0.958 | locus YCL011C, strain gbp2, stronger effect = lower value 0.946 | locus YCL016C, strain dcc1, stronger effect = lower value 0.958 | locus YCL029C, strain bik1, stronger effect = lower value 1 | locus YCL061C, strain MRC1, stronger effect = lower value 0.993 | locus YCL069W, strain vba3, stronger effect = lower value 0.987 | locus YCR088W, strain abp1, stronger effect = lower value 0.953 | locus YDL005C, strain med2, stronger effect = lower value 0.993 | locus YDL035C, strain GPR1, stronger effect = lower value 1.02 | locus YDL040C, strain nat1, stronger effect = lower value 0.989 | locus YDL074C, strain BRE1, stronger effect = lower value 0.999 | locus YDL101C, strain DUN1, stronger effect = lower value 1.01 | locus YDL134C, strain PPH21, stronger effect = lower value 0.998 | locus YDL185W, strain tfp1, stronger effect = lower value 1 | locus YDL192W, strain arf1, stronger effect = lower value 0.996 | locus YDR001C, strain nth1, stronger effect = lower value 0.963 | locus YDR069C, strain doa4, stronger effect = lower value 0.955 | locus YDR101C, strain arx1, stronger effect = lower value 0.995 | locus YDR159W, strain sac3, stronger effect = lower value 0.962 | locus YDR162C, strain NBP2, stronger effect = lower value 1.02 | locus YDR195W, strain ref2 1.07 | locus YDR297W, strain sur2, stronger effect = lower value 0.975 | locus YDR318W, strain mcm21, stronger effect = lower value 1 | locus YDR334W, strain swr1, stronger effect = lower value 0.98 | locus YDR335W, strain msn5, stronger effect = lower value 0.973 | locus YDR363W, strain ESC2, stronger effect = lower value 1 | locus YDR388W, stronger effect = lower value 1 | locus YDR392W, strain spt3, stronger effect = lower value 0.922 | locus YDR502C, strain sam2, stronger effect = lower value 0.992 | locus YEL003W, strain gim4, stronger effect = lower value 0.978 | locus YEL037C, strain rad23, stronger effect = lower value 0.984 | locus YEL061C, strain CIN8 (second series), stronger effect = lower value 0.988 | locus YEL061C, strain CIN8, stronger effect = lower value 1.01 | locus YER002W, strain NOP16, stronger effect = lower value 1.01 | locus YER016W, strain bim1, stronger effect = lower value 0.951 | locus YER110C, stronger effect = lower value 1 | locus YER111C, strain swi4, stronger effect = lower value 0.97 | locus YER155C, strain BEM2 (second series), stronger effect = lower value 1 | locus YER155C, strain BEM2, stronger effect = lower value 1 | locus YER167W, strain BCK2, stronger effect = lower value 1.01 | locus YFR010W, strain ubp6, stronger effect = lower value 0.94 | locus YGL078C, strain dbp3, stronger effect = lower value 0.986 | locus YGL086W, strain mad1, stronger effect = lower value 1 | locus YGL167C, strain pmr1, stronger effect = lower value 0.995 | locus YGL173C, strain kem1, stronger effect = lower value 0.966 | locus YGL227W, strain vid30, stronger effect = lower value 0.994 | locus YGL240W, strain doc1, stronger effect = lower value 0.999 | locus YGL248W, strain PDE1, stronger effect = lower value 1.01 | locus YGL253W, strain hxk2, stronger effect = lower value 0.953 | locus YGR078C, strain PAC10, stronger effect = lower value 1 | locus YGR135W, strain pre9, stronger effect = lower value 0.994 | locus YGR229C, strain SMI1, stronger effect = lower value 0.975 | locus YGR252W, strain gcn5, stronger effect = lower value 0.944 | locus YHR013C, strain ard1, stronger effect = lower value 0.875 | locus YHR030C, strain SLT2, stronger effect = lower value 1.01 and 1.08 | locus YHR079C, strain IRE1 (second series), stronger effect = lower value 0.994 | locus YHR079C, strain IRE1, stronger effect = lower value 1.05 | locus YHR094C, strain hxt1, stronger effect = lower value 0.992 | locus YHR129C, strain ARP1, stronger effect = lower value 1.01 | locus YHR142W, strain chs7, stronger effect = lower value 0.919 | locus YHR200W, strain rpn10, stronger effect = lower value 0.995 | locus YIL066C, strain RNR3, stronger effect = lower value 1.02 | locus YIL073C, strain SPO22, stronger effect = lower value 1.05 | locus YIL125W, strain kgd1, stronger effect = lower value 0.997 | locus YIR030C, strain dcg1, stronger effect = lower value 0.992 | locus YJL092W, strain hpr5, stronger effect = lower value 0.979 | locus YJL095W, strain BCK1 (second series), stronger effect = lower value 0.978 | locus YJL095W, strain BCK1, stronger effect = lower value 1.01 and 1.05 | locus YJL115W, strain asf1, stronger effect = lower value 0.974 | locus YJL129C, strain trk1, stronger effect = lower value 1.01 | locus YJL134W, strain LCB3, stronger effect = lower value 1.01 | locus YJL154C, strain vps35, stronger effect = lower value 0.975 | locus YJL164C, strain tpk1, stronger effect = lower value 0.974 | locus YJL166W, strain qcr8, stronger effect = lower value 0.988 | locus YJL168C, strain set2, stronger effect = lower value 1.01 | locus YJL187C, strain SWE1 (second series), stronger effect = lower value 1.01 | locus YJL187C, strain SWE1, stronger effect = lower value 0.985 | locus YJR043C, strain POL32, stronger effect = lower value 1.01
active: locus YAL021C, strain ccr4, stronger effect = lower value 0.896 | locus YAL026C, strain drs2, stronger effect = lower value 0.894 | locus YDR137W, strain rgp1, stronger effect = lower value 1.19 [resistant] | locus YER015W, strain faa2, stronger effect = lower value 0.913 | locus YHR027C, strain rpn1, stronger effect = lower value 0.864
